Pf growth 48h: inhibits P. falciparum growth in the first generation, 48 h | AID 504832 | P. falciparum luciferase growth in erythrocytes, 48 h | 5.9% of 310,000 active | Potency, µM (doses to about 28.7 µM), actives largely listed as inhibitors
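Compounds are pin-transferred into medium, infected erythrocytes (2% hematocrit, 0.1% parasitemia final) are added, and plates sit one parasite generation at 37 C in 5% CO2. Detection reagent is then added and luminescence measured.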
HCMV antiviral: human cytomegalovirus inhibition; HFF cells, HCMV-luciferase reporter, 72 h; stronger effect = lower value; activity change, negative = inhibition, % at 57.5 µM; 4.5% of 410,000 active; AID 1259415; in the data active means activity change below about -60%; inconclusive means no clear call, values can overlap the other calls; inactive means above about -39%
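Luciferase read-out from HCMV-luciferase-infected HFFs (MOI 1 PFU/cell) 72 h post infection at 37C; compounds added after 16 h cell attachment; activity normalized between buffer-only basal and Salinomycin (10uM) inhibitor controls.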
Pf growth 96h: inhibits malaria parasite growth, 96 h; 6.9% of 320,000 active; Potency, µM (doses to about 28.7 µM), hits mostly inhibitors; P. falciparum luciferase reporter growth, 96 h
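Compounds incubated with erythrocytes infected by luciferase-expressing P. falciparum (2% hematocrit, 0.05% parasitemia final) for 96 hours, 37 C in 5% CO2. Growth inhibition scored as decreased luciferase luminescence.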
Sm TGR inh: inhibitors of Schistosoma mansoni thioredoxin glutathione reductase; purified TGR, DTNB reduction, TNB absorbance 405 nm; Potency, µM (doses to about 114 µM), hits mostly inhibitors; 3% of 360,000 active; AID 485364; further: nearly all actives have a fitted effect of over 60% in size
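TGR 20 nM + NADPH 100 uM (dispensed conc.), cpd preinc 15 min RT; start with NADPH (500 uM addition) then DTNB (15 mM addition). Kinetic TNB absorbance, 405 nm filter. Four-parameter Hill fit across titration.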
FBPA Giardia inh: blocks Giardia fructose-bisphosphate aldolase activity. A8B2U2. purified Giardia FBPA. Potency, µM (highest dose often 59.6 µM), usual class: inhibitors. 0.71% of 290,000 active; further: nearly all actives have a fitted effect of over 55% in size
Target sequence (A8B2U2 whole entry, looked up): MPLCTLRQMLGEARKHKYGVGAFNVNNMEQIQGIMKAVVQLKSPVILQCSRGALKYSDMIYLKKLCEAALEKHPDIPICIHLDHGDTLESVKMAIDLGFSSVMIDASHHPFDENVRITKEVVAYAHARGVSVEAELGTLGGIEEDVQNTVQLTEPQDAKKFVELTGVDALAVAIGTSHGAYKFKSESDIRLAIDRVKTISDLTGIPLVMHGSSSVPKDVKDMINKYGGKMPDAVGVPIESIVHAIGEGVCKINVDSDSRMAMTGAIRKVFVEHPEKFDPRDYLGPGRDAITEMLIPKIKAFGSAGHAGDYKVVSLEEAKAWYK
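40 nM FBPA preincubated 10 min at RT with compound (up to 57.5 uM final), then substrate plus GAPDH/TPI/NAD/arsenate coupling and diaphorase/resazurin added. Fluorescence read after 20 min at RT, 525/598 nm.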
A number is an active result; . = inactive; ? = inconclusive; / = no result given; [ ] = another dose, or the depositor's remark. Shown are actives, neighbours in structure and some others; about 14% of the full set was active somewhere. Unless noted, the call rests on the fitted dose curve; in most records, active means well fitted curve in the direction sought with a large enough effect; inconclusive means small, poorly fitted or top-dose-only effect, or another doubt; inactive means no such curve, though single readings can be large; an effect the other way counts as inactive or inconclusive.

SMILES | Pf growth 48h | HCMV antiviral | Pf growth 96h | Sm TGR inh | FBPA Giardia inh
Cc1ccc(NC(=O)CSc2nn(-c3ccc(Cl)cc3)c(=S)s2)cc1S(=O)(=O)N(C)C | ? | -83 | ? | . | .
CC(=O)C[C@H]1c2cc(C(F)(F)F)ccc2S(=O)(=O)N1c1ccc(N(C)C)cc1 | / | . | / | / | /
CN(CC(=O)NCc1ccco1)S(=O)(=O)c1cccc2cccnc12 | / | . | . | 20µM | .
COc1ccc(-n2c(-c3ccc(Cl)cc3Cl)n[nH]c2=S)c(OC)c1 | . | . | . | . | .
O=C(Nc1ccccc1F)c1ccc([N+](=O)[O-])s1 | 10.4µM | ? | 4.15µM | ? | .
COc1ccc(C2=NCC(CSc3nnc(-c4ccc5c(c4)OCO5)o3)S2)cc1 (centres undefined) | . | . | ? | . | .
Cc1cccc(C)c1NC(=O)C(c1ccccc1)N1CCN(C/C=C/c2ccccc2)CC1 (centres undefined) | / | . | / | / | /
COc1ccc(NC(=O)CSc2nn3c(=O)c(C)nnc3s2)cc1 | ? | . | 12µM | . | ?
CC(C(=O)Nc1nccs1)c1ccc([N+](=O)[O-])cc1 (centres undefined) | ? | . | . | . | .
O=C(CSc1ccccc1)Nc1ccc2c(c1)OCCO2 | . | . | 8.28µM | ? | /
C(=C\c1ccccc1)/CN1CCN(C(c2ccccc2)c2nnnn2C2CCCCC2)CC1 (centres undefined) | / | . | / | / | /
CC1(C)CC(=O)C2=C(C1)OC(N)=C(C#N)C2C#Cc1ccccc1 (centres undefined) | ? | . | ? | 1.6µM | .
O=C1c2ccccc2C(c2nnnn2Cc2ccccc2)N1CCc1c[nH]c2ccccc12 (centres undefined) | / | . | / | / | /
Cc1ccc(NC(=O)c2cc(N3C(=O)C4CC=CCC4C3=O)ccc2N2CCCCC2)cc1 (centres undefined) | . | . | 14.7µM | . | .
O=C(CCCn1ccc2cc(S(=O)(=O)N3CCCC3)ccc21)NCc1ccc(Cl)cc1 | / | -87 | / | . | /
COc1cc(C2NC(=O)N(C)C3=C2C(=O)N(c2ccccc2)C3)ccc1O (centres undefined) | / | -97 | / | ? | /
COc1cccc(C(C(=O)NCC2CCCO2)N(C(=O)Cn2nnc3ccccc32)c2ccc(NC(C)=O)cc2)c1 (centres undefined) | ? | . | . | . | .
COc1cc(-c2nc3ccccc3s2)ccc1O | . | . | / | . | .
Cc1cc(C)n2nc(SC(C)C(=O)N3CC(C)OC(C)C3)nc2n1 (centres undefined) | / | . | / | / | /
COc1cccc(-c2cnc(C(O)c3ccc(OC)c(F)c3)[nH]2)c1 (centres undefined) | / | . | / | / | /
O=[N+]([O-])c1cc(CN2CCCC2)c2cccnc2c1O | 9.3µM | / | ? | . | 18µM
CCCSc1ncc(Cl)c(C(=O)Nc2ccc(S(=O)(=O)N3CCCCC3C)cc2)n1 (centres undefined) | / | . | / | ? | /
Cn1cc(C(F)(F)F)nc1-c1ccc(OCC(O)CNCCOc2ccc(O)c(C(N)=O)c2)cc1 (centres undefined) | 9.28µM | . | ? | . | .
N#C/C(=N\Nc1ccc(Cl)cc1)C(N)=S | . | -92.4 | ? | . | .
Cc1cc(S(=O)(=O)Nc2ccc(C(=O)NCC(c3ccccc3)N(C)C)cc2)ccc1F (centres undefined) | . | ? | 10µM | . | /
SMILES | Pf growth 48h | HCMV antiviral | Pf growth 96h | Sm TGR inh | FBPA Giardia inh
O=C(NCc1cccnc1)c1cc(Sc2ccc(F)cc2F)nc2ccccc12 | ? | -64.3 | . | . | .
O=C(NCc1nnc(SCC(=O)N2CCC(Cc3ccccc3)CC2)o1)c1ccccc1F | . | . | 13.1µM | . | .
O=[N+]([O-])c1ccccc1OCCCn1cnc2ccccc21 | . | . | 2.3µM | . | ?
Cc1ccc2oc(=O)c(/C=C(\O)C(C)(C)C)nc2c1 | ? | . | . | . | .
CN(C)c1cccc(C(=O)Nc2ccc(-c3nc4ccccc4s3)cc2)c1 | / | . | / | . | /
c1ccc(COc2ccc(-c3cc4nc(NCCN5CCOCC5)ccn4n3)cc2)cc1 | / | -62 | / | / | /
CC(C)=NOC[C@@H](O)COCc1ccco1 | / | / | / | / | .[12.9 µM]
COc1cccc(NC(=O)COC(=O)/C=C/c2c(C)nn(-c3ccccc3)c2C)c1 | . | . | . | . | /
CCCCNC(=O)CCn1ccc2cc(S(=O)(=O)N3CCCC3)ccc21 | . | . | . | . | /
CS(=O)(=O)N1N=C(c2ccco2)CC1c1ccc(Cl)cc1Cl (centres undefined) | . | . | 5.2µM | 28µM | .
CO[C@H]1[C@H](O[C@H]2O[C@@H](C)[C@@H](O[C@@H]3C[C@](C)(O)[C@H](O)[C@H](C)O3)[C@@H](N(C)C)[C@@H]2O)[C@@H](CC=O)C[C@@H](C)[C@@H](O[C@H]2CC[C@H](N(C)C)[C@H](C)O2)/C=C\C=C/C[C@@H](C)OC(=O)C[C@H]1O | . | / | 2.03µM | / | .
COc1ccc2nc(N3CCN(C(=O)C4COc5ccccc5O4)CC3)sc2c1 (centres undefined) | . | . | . | . | /

Screening results (PubChem BioAssay)
